# The full ranking holds about 1,700 compounds; the median of “T3 sensor activation Q score (MG/GFP ratio z-score vs DMSO controls)” is about 0.25, and the highest 2% start at about 1.9. The sample as a whole holds a higher share of the highest values than the screen did.
# Tested on: ppGalNAc-T3 sensor
# Assay: T3 sensor activation Q score (MG/GFP ratio z-score vs DMSO controls) (SD units); higher = more sensor activation (inhibition of ppGalNAc-T3 glycosylation)
# Conditions: HEK293 sensor cells; 10 µM; 6 h
# Protocol: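 Cells were treated with compound at 10 uM for 6 h, then MG/GFP ratio was read by flow cytometry (10,000 cells per well, duplicate wells). Q = (R - R_neg)/SD_neg relative to DMSO vehicle controls; the signal rises when the glycosyltransferase is inhibited.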
row,SMILES,T3 sensor activation Q score
1,Nc1c(Cl)cc(S(N)(=O)=O)cc1S(N)(=O)=O,1.1
2,CC1=Nc2ccccc2/C1=C\c1c(C)[nH]c2ccccc12,-0.45
3,CCOC(=O)/C=C/c1ccc(C(=O)OCC)[nH]1,-1.5
4,CN1C(=C=Cc2cc(I)c(O)c(I)c2)C(C)(C)c2ccccc21,1.9
5,CC(=O)[C@@]1(O)[C@H](C)C[C@H]2[C@@H]3C=C(C)C4=Cc5c(cnn5-c5ccccc5)C[C@]4(C)[C@H]3[C@@H](O)C[C@@]21C,5
6,CCOC(=O)Nc1c(Cl)n(C)c(=O)n(C)c1=O,1.75
7,O=C(c1ccc(OCCN2CCCCC2)cc1)c1c(-c2ccc(O)cc2)sc2cc(O)ccc12,2.7
8,CC(=O)CC(=O)Nc1ccc2ccccc2c1,1.25
9,O=C(NN1CCCCC1)NN1CCCCC1,1.35
10,O=C1/C(=C\c2ccc([N+](=O)[O-])cc2)CCc2ccccc21,0.4
11,COc1ccccc1NC(=O)c1cc2ccccc2cc1O,-0.55
12,C#Cc1cccc(Nc2ncnc3cc(OCCOC)c(OCCOC)cc23)c1,2.15
13,COC(=O)c1c[n+]([O-])ccc1OC,-0.5
14,COc1cccc(/C=C2\CCc3ccccc3C2=O)c1,-0.1
15,Cc1ccc(N=Nc2c(O)c3ccccc3[nH]c2=O)c(S(=O)(=O)N(C)C)c1,0.95
16,O=C(O)CSc1nc2ccccc2s1,-0.1
17,N#CC1=C2CCCCC2(O)NC1=O (stereo not given),-0.45
18,NC(=O)c1cc(C(N)=O)nc(Cl)n1,-0.8
19,c1ccc2[nH]c(CCCCCc3nc4ccccc4[nH]3)nc2c1,-0.5
20,OCC1(CO)CC2(C1)CC(CO)(CO)C2,-1.15
21,CN(C)c1nc(=NCc2ccco2)ss1,-1.15
22,Cn1c(=O)c2c(nc(OCCc3ccccc3)n2C)n(C)c1=O,1.6
23,O=C1OC(CN(Cc2ccccc2)Cc2ccccc2)CN1/N=C/c1ccc([N+](=O)[O-])o1 (stereo not given),-0.6
24,CCc1ccc(CCN2C(=O)c3ccccc3C2=O)nc1,0.1
25,CCCNC(=O)c1ccc(S(N)(=O)=O)cc1,0.65

row,SMILES,T3 sensor activation Q score
1,CC(C)(C)n1nc(C2CC2)cc1NC(=O)Nc1ccccc1,0.25
2,NC(N)=NS(=O)(=O)c1ccc(N=C2C(=O)Nc3ccccc32)cc1,0.3
3,O=C(Nc1ccc(Nc2ccncc2)cc1)c1ccc(Nc2ccnc3ccc([N+](=O)[O-])cc23)cc1,9.85
4,COc1ccc(Br)c2c1C(=O)CC2,-1.4
5,N#CC1C=Cc2c(ccc3ccccc23)N1C(=O)c1ccccc1 (stereo not given),2.65
6,O=C(Nc1cccc([N+](=O)[O-])c1)c1cccc(C(=O)Nc2cccc([N+](=O)[O-])c2)c1,-0.25
7,NC(=O)CCC(C(=O)O)N1C(=O)c2ccc(O)cc2C1=O (stereo not given),-0.1
8,O=C1c2ccccc2NC(c2cc(Cl)cc(Cl)c2O)N1CCc1ccccn1 (stereo not given),0.55
9,NC1=C(O)C(=O)C(c2ccccc2)O1 (stereo not given),0.05
10,C=CCNC(=S)N1CCN(c2ccccc2Cl)CC1,-0.25
11,Cc1cnc2cc(Cl)ccc2c1SCC(=O)O,0.5
12,Cc1c(CCO)c(=O)n2n1CCCC2,-0.55
13,CCOC(=O)N1CCN(Cc2c(O)ccc3ccccc23)CC1,-0.95
14,CCCN(CCC)CC(=O)N1CC(=O)Nc2ccccc21,0.55
15,NC(=O)Nc1ccc(Nc2ccccc2)cc1,0.7
16,Cn1c(=O)c2[nH]c(N3CCCCC3)nc2n(C)c1=O,1.9
17,Cc1c(NC(=O)Nc2c(Cl)cccc2Cl)c(=O)n(-c2ccccc2)n1C,0.1
18,Cc1nnc2nc(N)[nH]n2c1=O,-1.2
19,c1ccc(-c2nc[nH]c2-c2ccccc2)cc1,0.1
20,CNC(=O)c1ccccc1Sc1ccc2c(/C=C/c3ccccn3)n[nH]c2c1,0.7
21,C[C@@H]1C[C@H]2OC(=O)[C@@]3(C)CCC[C@@](C)([C@@H]23)[C@@]1(O)CCc1ccoc1,0.2
22,C=CCNC(=S)NCC,1.9
23,CCOC(=O)c1cc(-c2ccccc2)nc2ccc(C)cc12,0.8
24,CC1=CC2C(C(O)CC3(C)C2CC(C)C32OCOC23COCO3)C2(C)CC(=CO)C(=O)C=C12 (stereo not given),-3.35
25,O=C(C(Cl)Cl)N1CC2CCC(CC2)C1,1.4

row,SMILES,T3 sensor activation Q score
1,Cn1c(=O)c2c(nc(Cc3ccccc3)n2C)n(C)c1=O,1.9
2,Nc1ccc(N=Nc2ccc(O)cc2)c(N)n1,1.5
3,Nc1nc(N)c2cc(Sc3ccc4ccccc4c3)ccc2n1,1.15
4,COc1ccc(NC(=O)CC(C)=O)c(OC)c1,-0.1
5,CN(C)S(=O)(=O)c1ccccc1N=C=S,-1.15
6,c1cc(CN2CCCNCCNCCCNCC2)ccc1CN1CCCNCCNCCCNCC1,-0.5
7,Cc1ccc(NC(=O)Nc2ccccc2C(N)=O)cc1,-0.95
8,O=c1cc(-c2cccnc2)oc2c1ccc1ccccc12,1.25
9,CCOC(=O)c1c(O)cc(C)[nH]c1=O,-0.85
10,CCOC(=O)Cc1csc2nc(-c3ccccc3)nn12,0.25
11,Nc1ccc(C(=O)Nc2cccc(N)c2)cc1,-1.35
12,O=C(Nc1cccc2ccccc12)c1ccccc1,-0.45
13,Clc1ncnc2[nH]ccc12,-0.05
14,CC(=O)NS(=O)(=O)c1ccc2sc(C)nc2c1,0.15
15,c1ccc(N=NN2CCOCC2)cc1,-0.75
16,CCOC(=O)/C=C/c1nc(C(=O)OCC)c(C)c(=O)[nH]1,1.9
17,Cn1c(=O)c2c(nc(Oc3ccccc3)n2C)n(C)c1=O,0.7
18,C/C(=N\NC(=S)N1CC2CCC(CC2)C1)c1cnccn1,-1.2
19,O=C(Nc1ccc(Nc2ccncc2)cc1)c1ccc([N+](=O)[O-])cc1,0.75
20,NCCN1CCNCC1,1.85
21,c1ccc2c(c1)[nH]c1c3ccccc3sc21,-0.95
22,O=C(Nc1ccc(Nc2ccncc2)cc1)c1ccc(Nc2ccnc3ccc([N+](=O)[O-])cc23)cc1[N+](=O)[O-],-1.4
23,O=C(/C=C/c1ccccc1)CC(c1ccccc1)N1CCOCC1 (stereo not given),0.15
24,O=C(O)C1OCC2(CO1)COC(C(=O)O)OC2 (stereo not given),0.6
25,CC1CC=C(O)C12OCC(C)(C)CO2 (stereo not given),-0.05

row,SMILES,T3 sensor activation Q score
1,CS/C(=N\S(=O)(=O)c1ccccc1)NNC(=O)c1c(-c2c(Cl)cccc2Cl)noc1C,0.65
2,N[C@H](C(=O)O)[C@H]1ON=C(Cl)[C@H]1O,-0.15
3,CCOC(=O)Nc1csnn1,-0.7
4,C=CCN=C(NC#N)SC,0.05
5,NS(=O)(=O)c1ccc(NC(=S)NC(=O)c2ccco2)cc1,1
6,OC[C@H]1O[C@@H](n2cnc3c2NC=NC[C@H]3O)C[C@@H]1O,1.3
7,COC(=O)CC1(C(=O)OC)Nc2cc(Cl)c(Cl)cc2S(=O)(=O)N1O (stereo not given),0.7
8,Nc1ccc(NC(=O)c2ccc(C(=O)Nc3ccc(N)cc3)cc2)cc1,1.05
9,COc1cc2ncnc(Nc3ccc(F)c(Cl)c3)c2cc1OCCCN1CCOCC1,1.2
10,Nc1ccc(S(=O)(=O)NCC2CCCCO2)cc1 (stereo not given),1.6
11,C=CCOc1ccc(S(C)(=O)=O)cc1,1.85
12,OCCCCc1nccc2c1[nH]c1ccccc12,1
13,COc1c(C=O)c2c(c(OC)c1OC)-c1ccc(OC)c(=O)cc1C(NC(C)=O)CC2 (stereo not given),4.1
14,CC(C)(C)c1ccc(C(=O)N2CCOC23CCCCC3)cc1,1.85
15,O=c1cc(-c2ccccc2)oc2ccc(O)cc12,0.15
16,CC1(C)N=C(N)NC(=NCCCOc2ccc([N+](=O)[O-])cc2)N1,0.35
17,Nc1ccc(C(=O)Nc2ccc(NC(=O)c3ccco3)c(O)c2)cc1,1.85
18,CCOC(=O)c1nnsc1-c1ccc(-c2snnc2C(=O)OCC)cc1,0.95
19,O=S(=O)(c1ccc2c(c1)CCCN2)N1CCC[C@H]2CCCC[C@@H]21,0.2
20,Cn1c(CO)cnc1-c1ccccc1,0.3
21,O=c1[nH]c(SCc2ccccc2[N+](=O)[O-])nc2nc[nH]c12,0.3
22,Cc1nc(C(N)=O)nc2ccccc12,0.2
23,CCN(CC)Cc1cc2[nH]c3c4ccc(Cl)cc4ncc3c2cc1OC,1.9
24,CC(=O)NCCCOc1ccc([N+](=O)[O-])cc1Cl,-0.6
25,Cc1cc2nc(CS)[nH]c2cc1C,-1.1

row,SMILES,T3 sensor activation Q score
1,CC(=O)CC[N+](C)(C)C,0.75
2,CCOC(=O)c1nn(C)c2[nH]c(=O)n(C)c(=O)c12,0.15
3,Cc1c(-c2ccccc2)n(O)[n+]([O-])c1-c1ccccc1,0.7
4,CC(=O)Nc1ccc2cc3ccc(NC(C)=O)cc3nc2c1,0.2
5,CC1(C)CC(Nc2ccc(Nc3ccccc3)cc2)CC(C)(C)N1,1.85
6,OCc1nc2nc(Cl)c(Cl)nc2[nH]1,-1.15
7,CN=C1C=C/C(=N/N=c2/ccn(O)cc2C)C=C1C,0.15
8,N#CC1=CC2CN(Cc3ccccc3)C1C1C(=O)N(c3ccccc3)C(=O)C21 (stereo not given),0.45
9,c1ccc(-c2nnc3nc(N4CCCCC4)nc(N4CCCCC4)n23)cc1,1.3
10,COC(=O)CC1OCC=C2CN3CCC45C6=CC(=O)C(=O)C([N+](=O)[O-])=C6NC4C1C2CC35 (stereo not given),-0.2
11,CC(C)NC(=O)c1ccc(C(C)C)cc1,-0.3
12,c1ccc(Nc2cccc3c(Nc4ccccc4)cccc23)cc1,-0.45
13,c1ccc2[nH]c(-c3ccncc3)nc2c1,0.2
14,NC(N)=Nc1ccc(N=C(N)N)cc1,0.3
15,O=C(Nc1ccc(O)c(C(=O)O)c1)Oc1ccccc1,0.9
16,Oc1ccc(Nc2ccnc3cc(Cl)ccc23)cc1,1.1
17,O=C(Nc1ccc2ncccc2c1)Nc1ccc2ncccc2c1,0.15
18,COc1ccc([N+](=O)[O-])cc1NS(=O)(=O)c1ccc(C)cc1,-0.7
19,CCOC(=O)Nc1c2ccccc2nc2ccccc12,-1.8
20,Cc1cnc(SCc2ccc(Cl)cc2Cl)[nH]c1=O,-0.3
21,COc1cc2c(Nc3ccc(Br)cc3F)ncnc2cc1OCC1CCN(C)CC1,2.1
22,NC1(N2SC(S)=C3CCCC=C32)CCCCC1,0.75
23,OC(COc1ccc(Cl)cc1)CN1CCN(c2cccc(Cl)c2)CC1 (stereo not given),-0.65
24,Cc1ccc(S(=O)(=O)N2CC=C(N)N2)cc1,-0.2
25,COc1cc(NC(C)=O)c2ncccc2c1NC(C)=O,1.2
